Source: PubChem (several laboratories)
Compounds with a hit are over-represented: about 0.97% of the library has one in this group of screens.
RecA splice inh – Mtb RecA intein splicing inhibition | P9WHJ3 | inhibition, % (test concentration not listed) | hit rate 0.75% among 290,000 | cell-free RecA intein splicing, fluorescence; in the data active means inhibition above about 30%
BioA inh – blocks M. tuberculosis BioA enzyme activity | purified M. tuberculosis BioA enzyme, plate reader | inhibition, % at 9.99 µM | hit rate 0.096% among 360,000 | AID 602481; in the data active means inhibition above about 40%
FadD28 binding – M. tuberculosis FadD28 bisubstrate binding inhibition. hit rate 0.22% among 360,000. FadD28 bisubstrate probe binding, fluorescence polarization. inhibition, % at 12.5 µM; in the data active means inhibition above about 8.5%, passing the limit was not always enough
TcdB GH inh – TcdB glycohydrolase inhibition; P18177; TcdB glycohydrolase enzymatic assay, plate reader; inhibition, % at 9.99 µM; hit rate 0.24% among 350,000; AID 652162; in the data active means inhibition above about 10%
Mtb UGM inh – inhibitors of M. tuberculosis UDP-galactopyranose mutase. P9WIQ1. purified UGM, fluorescence polarization probe displacement. inhibition, % at 10 µM. hit rate 0.06% among 320,000; in the data active means inhibition above about 10%, passing the limit was not always enough
Rv3671c protease – Rv3671c (M. tuberculosis) protease inhibition | P9WHR9 | inhibition, % at 5.96 µM | hit rate 0.048% among 320,000 | AID 2606; in the data active means inhibition above about 38%;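 further: extracellular domain of Rv3671c used as enzyme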
Target sequence (P9WHR9 whole entry, looked up, the tested form may be a part): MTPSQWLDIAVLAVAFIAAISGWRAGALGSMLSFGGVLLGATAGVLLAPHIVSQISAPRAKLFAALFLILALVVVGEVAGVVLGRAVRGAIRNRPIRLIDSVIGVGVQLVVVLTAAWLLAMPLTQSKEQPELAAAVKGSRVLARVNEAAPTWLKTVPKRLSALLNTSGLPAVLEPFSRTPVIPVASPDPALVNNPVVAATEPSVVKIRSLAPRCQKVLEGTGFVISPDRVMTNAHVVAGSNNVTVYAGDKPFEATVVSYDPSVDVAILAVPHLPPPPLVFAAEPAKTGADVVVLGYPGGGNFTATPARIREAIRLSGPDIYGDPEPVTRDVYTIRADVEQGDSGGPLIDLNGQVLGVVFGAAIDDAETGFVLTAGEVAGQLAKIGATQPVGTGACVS
Numbers stand for hits.

How did COc1cc(/C=C2/C(=N)N3C(=NC2=O)SN=C3S(C)(=O)=O)ccc1OC(=O)c1ccco1 do in these assays?
RecA splice inh: inactive; BioA inh: inactive; FadD28 binding: inactive; TcdB GH inh: inactive; Mtb UGM inh: inactive; Rv3671c protease: inactive

How did O=C(c1ccncc1)N1CC2(C1)[C@H](c1ccccc1)[C@@H](CO)N2CC1CCOCC1 do in these assays?
TcdB GH inh: inactive

Results for COc1cc(/C=C2\SC(=O)N(Cc3ccc(F)cc3)C2=O)cc([N+](=O)[O-])c1O ?
FadD28 binding: inactive; TcdB GH inh: inactive

How did CCC(=O)N(C)C[C@H]1Oc2ncc(-c3ccc(F)cc3)cc2C(=O)N([C@@H](C)CO)C[C@@H]1C do in these assays?
BioA inh: inactive; TcdB GH inh: inactive

What do the screens show for `CCOc1cccc(N2C(=O)/C(=C/c3ccco3)C(=O)NC2=S)c1`?
RecA splice inh: inactive; BioA inh: inactive; FadD28 binding: inactive; TcdB GH inh: inactive; Mtb UGM inh: inactive; Rv3671c protease: inactive

How did O=S(=O)(CCSc1ccccn1)c1nc2ccccc2s1 do in these assays?
RecA splice inh: 39.6; BioA inh: inactive; FadD28 binding: inactive; TcdB GH inh: inactive; Mtb UGM inh: inactive; Rv3671c protease: inactive

What do the screens show for `CC1=C(C#N)c2nc(N)c(C#N)c(C)c2/C1=C\c1ccc(-c2ccccc2C(=O)O)o1`?
RecA splice inh: inactive; FadD28 binding: 11.8; TcdB GH inh: inactive

How did COc1ccc(C2C(C(=O)c3cccs3)=C(O)C(=O)N2c2nncs2)cc1 (stereo unspecified) do in these assays?
RecA splice inh: inactive; BioA inh: inactive; FadD28 binding: inactive; Mtb UGM inh: 13; Rv3671c protease: inactive

Results for Cc1ccc(NC(=S)/C(=C(\[O-])c2ccc(F)cc2)[n+]2ccccc2)cc1 ?
RecA splice inh: 30; FadD28 binding: inactive; TcdB GH inh: inactive; Mtb UGM inh: inactive; Rv3671c protease: inactive

What do the screens show for `O=S(=O)(Nc1ccc(O)cc1)c1cccc2cccnc12`?
BioA inh: inactive; FadD28 binding: inactive; TcdB GH inh: 10.6; Mtb UGM inh: inactive; Rv3671c protease: inactive

What do the screens show for `O=C(/C=C/c1cccs1)Nc1scc(-c2ccccc2)c1C(=O)O`?
RecA splice inh: 47.3; FadD28 binding: inactive; TcdB GH inh: inactive

What do the screens show for `O=C(CCCN1C(=O)/C(=C\c2cccs2)SC1=S)Nc1cccc(C(=O)O)c1`?
RecA splice inh: inactive; FadD28 binding: inactive; TcdB GH inh: inactive; Mtb UGM inh: inactive; Rv3671c protease: inactive

Results for O=C(NCc1nnc2c(C(F)(F)F)cc(Cl)cn12)c1cccnc1 ?
RecA splice inh: inactive; BioA inh: inactive; FadD28 binding: inactive; TcdB GH inh: 12.5; Mtb UGM inh: inactive; Rv3671c protease: inactive

How did O=C(N/N=C/c1ccc(O)cc1)NC12CC3CC(CC(C3)C1)C2 do in these assays?
RecA splice inh: inactive; BioA inh: inactive; FadD28 binding: inactive; TcdB GH inh: 19.1; Mtb UGM inh: inactive; Rv3671c protease: inactive

What do the screens show for `COc1cccc(N=Nc2c(C)[nH]n(-c3ccccc3)c2=O)c1`?
RecA splice inh: inactive; BioA inh: inactive; FadD28 binding: inactive; TcdB GH inh: inactive; Mtb UGM inh: inactive; Rv3671c protease: inactive

How did Cc1cccc(C(=O)Nc2sc(-c3ccccc3)cc2C(=O)O)c1 do in these assays?
RecA splice inh: inactive; BioA inh: inactive; FadD28 binding: 24.2; TcdB GH inh: inactive; Mtb UGM inh: inactive; Rv3671c protease: inactive

Results for CC(C)c1cc(CN2CCN(Cc3ccc(F)c(F)c3)C(CCO)C2)[nH]n1 (stereo unspecified) ?
RecA splice inh: inactive; BioA inh: inactive; FadD28 binding: inactive; TcdB GH inh: 10; Mtb UGM inh: inactive; Rv3671c protease: inactive

How did O=C1NC(=O)N(Cc2ccc(F)cc2)C(=O)/C1=C\c1ccc(N2CCCC2)cc1 do in these assays?
RecA splice inh: inactive; FadD28 binding: inactive; TcdB GH inh: inactive; Mtb UGM inh: inactive; Rv3671c protease: inactive

What do the screens show for `CNC(=O)C[C@@H]1CC[C@@H]2[C@H](COC[C@H](O)CN2C(=O)c2ccccn2)O1`?
BioA inh: inactive; TcdB GH inh: inactive

How did COc1cc(/C=C2\CC/C(=C\c3cc(OC)c(O)c(OC)c3)C2=O)cc(OC)c1O do in these assays?
FadD28 binding: inconclusive; TcdB GH inh: inactive; Mtb UGM inh: 17; Rv3671c protease: inactive

Results for C[C@H]1CCCCO[C@@H](CN(C)C(=O)Cc2ccccc2)[C@@H](C)CN([C@@H](C)CO)C(=O)c2cc(NC(=O)c3ccncc3)ccc2O1 ?
TcdB GH inh: inactive

What do the screens show for `C[C@@H]1CCCCO[C@@H](CN(C)CC2CC2)[C@@H](C)CN([C@H](C)CO)C(=O)c2cc(NS(C)(=O)=O)ccc2O1`?
BioA inh: inactive; TcdB GH inh: inactive

How did O=C(C[C@@H]1C[C@H]2c3cc(NC(=O)c4ccc5c(c4)OCO5)ccc3O[C@H]2[C@H](CO)O1)NCc1cccc(F)c1 do in these assays?
BioA inh: inactive; TcdB GH inh: 18

How did COc1ccc(Cl)cc1NC(=O)CN(C)C(=O)c1cc2c(s1)CCCC2 do in these assays?
BioA inh: inactive; FadD28 binding: inactive; TcdB GH inh: 12

Results for COc1cccc(NC(=O)Nc2ccc(C(C)(C)C)cc2)c1 ?
RecA splice inh: inactive; FadD28 binding: 19; TcdB GH inh: inactive

How did CCOC(=O)/C=c1\s/c(=C\c2c(OC)ccc3ccccc23)c(=O)n1CC(=O)NCC1CCCO1 (stereo unspecified) do in these assays?
RecA splice inh: inactive; BioA inh: inactive; FadD28 binding: inactive; TcdB GH inh: inactive; Mtb UGM inh: inactive; Rv3671c protease: inactive

Results for C#CCOCCOCCOCCNc1nc(N2CCN(C(=O)CCCCCCCCCCNC(=O)[C@H]([C@@H](C)CC)n3cc(CCCCN=C(N)N)nn3)CC2)nc(N2CCN(C(=O)CCCCCCCCCCNC(=O)[C@@H]([C@H](C)O)n3cc(C)nn3)CC2)n1 ?
BioA inh: inactive; FadD28 binding: 15.0; TcdB GH inh: inactive; Mtb UGM inh: inactive; Rv3671c protease: inactive

Results for O=C1NC(=S)S/C1=C\c1ccc(SCc2ccco2)o1 ?
BioA inh: inactive; FadD28 binding: 45; Mtb UGM inh: inactive; Rv3671c protease: inactive

How did COc1ccc(SC[C@H](C)CN2CC[C@H](NC(=O)OCc3ccccc3)CCC2=O)cc1 do in these assays?
BioA inh: inactive; FadD28 binding: inactive; TcdB GH inh: 10.2; Mtb UGM inh: inactive; Rv3671c protease: inactive

Results for O=C(C[C@@H]1CC[C@@H](NC(=O)c2ccccc2)[C@H](CO)O1)NCc1ccc(Oc2ccccc2)cc1 ?
BioA inh: inactive; TcdB GH inh: inactive

Results for C(=C\c1nccc2c1[nH]c1ccccc12)/c1ccccc1 ?
RecA splice inh: inactive; FadD28 binding: inactive; TcdB GH inh: inactive; Mtb UGM inh: inactive; Rv3671c protease: inactive

How did O=[N+]([O-])c1cnc2ccccc2c1 do in these assays?
RecA splice inh: inactive; BioA inh: inactive; FadD28 binding: inactive; TcdB GH inh: inactive; Mtb UGM inh: inactive; Rv3671c protease: inactive

How did C=CCn1ccc(=NC=C(C#N)C#N)c2ccccc21 do in these assays?
RecA splice inh: inactive; BioA inh: inactive; FadD28 binding: inactive; TcdB GH inh: inactive; Mtb UGM inh: 36; Rv3671c protease: inactive
